Measurements published in PubChem BioAssay (NCI).
About 79,000 compounds went through this panel and 15% of them were active in at least one assay; those are over-represented in the sample as a whole. Activity calls are given as the source filed them. Cut-off read from the data, not from the text of the source: active = growth inhibition above about 70%; inactive = the rest.

Key:
[1] = NCI Yeast Anticancer Drug Screen. Data for the rad52 strain (AID 147);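 note: 0% = growth of vehicle-treated control cultures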; settings: S. cerevisiae rad52 mutant growth inhibition, stronger effect = higher value
Summary of the method: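 Compounds are applied to a genetically defined yeast strain lacking normal DNA damage repair, and inhibition of growth is expressed relative to cultures given vehicle only.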

[2] = NCI Yeast Anticancer Drug Screen. Data for the wt1 strain (AID 149);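 note: 0% = growth of vehicle-treated wt1 cultures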; settings: S. cerevisiae wt1 strain (SPY 50644) growth inhibition, stronger effect = higher value
Summary of the method: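 Each compound is tested on wt1 yeast and the loss of growth versus vehicle gives the inhibition value.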

[3] = NCI Yeast Anticancer Drug Screen. Data for the rad50EPP+ strain (AID 151);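 note: 0% = growth of vehicle-treated control cultures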; settings: S. cerevisiae rad50 mutant strain, stronger effect = higher value
Summary of the method: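 Compounds were applied to the rad50EPP+ yeast strain, which bears a defined DNA repair alteration, and growth inhibition was determined relative to vehicle-treated cultures.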

[4] = NCI Yeast Anticancer Drug Screen. Data for the mgt1 strain (AID 153); settings: S. cerevisiae mgt1 mutant growth inhibition, stronger effect = higher value
Summary of the method: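 Strain: mgt1 yeast, one of a set carrying defined DNA damage repair or cell cycle control alterations. Compound-treated growth compared with vehicle.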

[5] = NCI Yeast Anticancer Drug Screen. Data for the rad50 strain (AID 155);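 note: 0% = growth of vehicle-only cultures of the same strain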; settings: S. cerevisiae rad50 strain growth inhibition, stronger effect = higher value
Summary of the method: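 Vehicle-treated cultures provide the reference for the growth inhibition reported for compound-exposed, repair-deficient yeast.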

[6] = NCI Yeast Anticancer Drug Screen. Data for the mec2-1 strain (AID 157); settings: S. cerevisiae mec2-1 strain, stronger effect = higher value
Summary of the method: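 Strain: mec2-1 (DNA repair/cell cycle alteration). Compound exposure, then growth measured; inhibition expressed relative to vehicle.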

[7] = NCI Yeast Anticancer Drug Screen. Data for the rad14 strain (AID 159);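 note: 0% = growth of vehicle-treated control cultures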; settings: S. cerevisiae rad14 strain growth inhibition, stronger effect = higher value
Summary of the method: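 Inhibition of growth is reported for a repair-deficient yeast mutant following compound treatment, calculated relative to cultures that received vehicle.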

[8] = NCI Yeast Anticancer Drug Screen. Data for the sgs1 mgt1 strain (AID 161);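 note: 0% = growth of cultures given vehicle only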; settings: S. cerevisiae sgs1 mgt1 strain, stronger effect = higher value
Summary of the method: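 Mutant yeast exposed to compound; growth scored against vehicle-only wells.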

[9] = NCI Yeast Anticancer Drug Screen. Data for the CLN2oe strain (AID 163);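 note: 0% = growth of vehicle-only control cultures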; settings: S. cerevisiae CLN2oe strain, stronger effect = higher value
Summary of the method: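 Growth of a genetically modified yeast strain is measured after compound exposure and compared with cultures given vehicle alone.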

[10] = NCI Yeast Anticancer Drug Screen. Data for the cln2 rad14 strain (AID 165);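 note: 0% = growth equal to vehicle treated cultures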; settings: S. cerevisiae cln2 rad14 strain, stronger effect = higher value
Summary of the method: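 Compounds are applied to the cln2 rad14 yeast strain, and growth is then compared with that of vehicle-treated cultures to give inhibition.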

[11] = NCI Yeast Anticancer Drug Screen. Data for the bub3 strain (AID 167); settings: S. cerevisiae bub3 mutant strain, stronger effect = higher value
Summary of the method: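 Mutant yeast screening strain plus compound; vehicle-treated cultures serve as the 0% inhibition reference.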

[12] = NCI Yeast Anticancer Drug Screen. Data for the wt2 strain (AID 169); settings: S. cerevisiae wt2 strain growth inhibition, stronger effect = higher value
Summary of the method: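 This strain belongs to a panel of yeast strains with defined genetic alterations in DNA damage repair or cell cycle control. Compounds are applied, and growth inhibition is measured against vehicle-treated cultures.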

[13] = NCI Yeast Anticancer Drug Screen. Data for the mlh1 strain (AID 171);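 note: 0% = growth of vehicle-treated control cultures of the same strain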; settings: S. cerevisiae mlh1 strain growth inhibition, stronger effect = higher value
Summary of the method: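 Growth of the mutant yeast strain after compound exposure, expressed as inhibition relative to vehicle-only controls.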

[14] = NCI Yeast Anticancer Drug Screen. Data for the sgs1 strain (AID 173);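 note: 0% = growth of vehicle-only control cultures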; settings: S. cerevisiae sgs1 mutant, stronger effect = higher value
Summary of the method: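 Growth of a yeast strain bearing a defined genetic alteration is measured after compound treatment. Inhibition is expressed relative to vehicle-only controls.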

[15] = NCI Yeast Anticancer Drug Screen. Data for the mlh1 rad18 strain (AID 175); settings: S. cerevisiae mlh1 rad18 strain growth inhibition, stronger effect = higher value
Summary of the method: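 Read-out is yeast growth inhibition, calculated against vehicle-only controls. The compound was applied to a strain engineered with DNA damage repair alterations.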

[16] = NCI Yeast Anticancer Drug Screen. Data for the rad18 strain (AID 177); settings: S. cerevisiae rad18 mutant growth inhibition, stronger effect = higher value
Summary of the method: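 Growth of the mutant yeast strain after compound exposure, normalised to vehicle-only cultures.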

[17] = at 5.0 µM (retest, dose inferred, filed as 0.5)
[18] = at 50.0 µM (retest, dose inferred, filed as 5.0)

Measured: growth inhibition

Cc1cc(OCc2nc(N)nc(N)c2-c2ccc(Cl)c(Cl)c2)ccc1[N+](=O)[O-]
inactive: [1]; at 1.2 µM 0% | [1]; at 3.7 µM 1% | [1]; at 11.0 µM 0% | [1]; at 33.0 µM -1% | [1]; at 100.0 µM -2% | [2]; at 1.2 µM 1% | [2]; at 3.7 µM 1% | [2]; at 11.0 µM 3% | [2]; at 33.0 µM 3% | [2]; at 100.0 µM 4% | [3]; at 1.2 µM -1% | [3]; at 3.7 µM -3% | [3]; at 11.0 µM -1% | [3]; at 33.0 µM -1% | [3]; at 100.0 µM -1% | [4]; at 1.2 µM 2% | [4]; at 3.7 µM 5% | [4]; at 11.0 µM 2% | [4]; at 33.0 µM 1% | [4]; at 100.0 µM 10% | [5]; at 1.2 µM 0% | [5]; at 3.7 µM 6% | [5]; [17] 51% | [5]; at 11.0 µM -3% | [5]; at 33.0 µM 2% | [5]; at 100.0 µM 2% | [6]; at 1.2 µM 2% | [6]; at 3.7 µM 3% | [6]; [17] 48% | [6]; at 11.0 µM 0% | [6]; at 33.0 µM 3% | [6]; at 100.0 µM -10% | [7]; at 1.2 µM -1% | [7]; at 3.7 µM 8% | [7]; at 11.0 µM 3% | [7]; at 33.0 µM 3% | [7]; at 100.0 µM 3% | [8]; [17] 54% | [9]; at 1.2 µM 0% | [9]; at 3.7 µM 2% | [9]; at 11.0 µM 0% | [9]; at 33.0 µM 4% | [9]; at 100.0 µM 6% | [10]; [17] -1% | [10]; [18] 30% | [11]; at 1.2 µM 0% | [11]; at 3.7 µM -1% | [11]; [17] -9% | [11]; at 11.0 µM 0% | [11]; at 33.0 µM -2% | [11]; [18] 53% | [11]; at 100.0 µM 20% | [12]; at 1.2 µM 2% | [12]; at 3.7 µM 4% | [12]; at 11.0 µM 4% | [12]; at 33.0 µM 4% | [12]; at 100.0 µM 5% | [13]; at 1.2 µM 0% | [13]; at 3.7 µM 0% | [13]; at 11.0 µM 0% | [13]; at 33.0 µM -1% | [13]; at 100.0 µM 13% | [14]; at 1.2 µM -1% | [14]; at 3.7 µM -3% | [14]; at 11.0 µM -2% | [14]; at 33.0 µM -1% | [14]; at 100.0 µM 0% | [15]; [17] 26% | [16]; at 1.2 µM -3% | [16]; at 3.7 µM -4% | [16]; at 11.0 µM -8% | [16]; at 33.0 µM -15% | [16]; at 100.0 µM -23%
active: [5]; [18] 84% | [5]; at 50.0 µM 98.7% | [6]; [18] 87% | [6]; at 50.0 µM 95.8% | [8]; [18] 75% | [8]; at 50.0 µM 98.7% | [10]; at 50.0 µM 95% | [11]; at 50.0 µM 79.9% | [15]; [18] 85% | [15]; at 50.0 µM 98.5%
